Laboratory results taken from the supplement of paper PMC13392028.
Over roughly 4,100 sequences, “RBNS R-value (6-mer enrichment in protein-bound RNA vs input library)” has its median near 0.96; the highest 2% begin near 2.4. For the sample, the highest values were picked, then their nearest neighbours and some sequences at random.

System: PyIESI-1 RRM domain (Plasmodium yoelii PY17X_0911200 aa 795-956, GST fusion)
Test: RBNS R-value (6-mer enrichment in protein-bound RNA vs input library) (ratio); higher = stronger binding preference; the methods of the paper give 50 / 100 / 500 nM protein instead
Description: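 RNA Bind-n-Seq: recombinant GST-tagged IESI-1 RRM domain was incubated at room temperature with a random 40-nt in vitro transcribed RNA library at 250, 500 or 1000 nM protein. Bound RNA was pulled down on glutathione beads and sequenced. R-value is the enrichment of each 6-mer in the bound RNA relative to the input library. Each 6-mer sits inside the random 40-mer context, not as an isolated oligo. Values are replicate 1 only.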

| Sequence | RBNS R-value (protein concentration: 250 nM) | RBNS R-value (protein concentration: 500 nM) | RBNS R-value (protein concentration: 1000 nM) |
| --- | --- | --- | --- |
| AACCUG | 1.37 | 1.36 | 1.38 |
| CAUGAG | 0.978 | 0.984 | 0.979 |
| CCCUCC | 1.15 | 1.13 | 1.17 |
| ACGAAU | 0.896 | 0.896 | 0.865 |
| GGAUUG | 1.22 | 1.22 | 1.15 |
| CGAUCU | 1.15 | 1.15 | 1.19 |
| AAAUGA | 2.48 | 2.3 | 2.4 |
| AAUGUA | 0.646 | 0.662 | 0.639 |
| GACGAG | 1.19 | 1.18 | 1.13 |
| GAAUCA | 0.819 | 0.828 | 0.81 |
| GAAUGA | 2.5 | 2.31 | 2.3 |
| AGAUAC | 1.02 | 1.09 | 1.09 |
| CCUGAU | 4.76 | 4.47 | 4.65 |
| UAUGAG | 0.865 | 0.899 | 0.898 |
| GGAUCA | 0.767 | 0.764 | 0.736 |
| AGUGAU | 3.53 | 3.36 | 3.56 |
| CGUGAU | 3.46 | 3.26 | 3.39 |
| UGGGUA | 0.987 | 1.02 | 0.989 |
| UAUGUA | 0.585 | 0.616 | 0.581 |
| CAUGCC | 0.921 | 0.929 | 0.99 |
| GAUGAU | 6.07 | 5.52 | 5.59 |
| UGUGAG | 1.11 | 1.1 | 1.05 |
| CGGUGA | 1.36 | 1.39 | 1.35 |

| Sequence | RBNS R-value (protein concentration: 250 nM) | RBNS R-value (protein concentration: 500 nM) | RBNS R-value (protein concentration: 1000 nM) |
| --- | --- | --- | --- |
| GACAAC | 1.09 | 1.07 | 1.07 |
| GACAUG | 1.52 | 1.48 | 1.5 |
| UGAUAA | 4.34 | 4.21 | 4.69 |
| GUGAGA | 1.03 | 1.06 | 0.984 |
| AAUUCU | 1.06 | 1.05 | 1.06 |
| AGAUUU | 1.72 | 1.72 | 1.83 |
| GUGAAU | 0.995 | 1 | 0.944 |
| UAUACC | 0.57 | 0.601 | 0.592 |
| AUUUGU | 1.19 | 1.18 | 1.16 |
| UAUGUG | 0.924 | 0.971 | 0.978 |
| CAAUCG | 0.873 | 0.879 | 0.886 |
| AAUCAC | 0.701 | 0.714 | 0.718 |
| GCCAGU | 0.86 | 0.901 | 0.892 |
| UAUGCC | 0.797 | 0.84 | 0.861 |
| GAUGUU | 2.92 | 2.8 | 2.87 |
| UAGAUG | 1.64 | 1.65 | 1.73 |
| CGAUAA | 1.27 | 1.33 | 1.41 |
| UCGGAA | 0.911 | 0.907 | 0.87 |
| GAUCGG | 0.955 | 0.963 | 0.942 |
| UACAGC | 0.713 | 0.73 | 0.722 |
| CGAUUU | 2.59 | 2.56 | 2.71 |
| AGCUGA | 1.72 | 1.68 | 1.68 |
| AUCUGU | 0.889 | 0.916 | 0.89 |

| Sequence | RBNS R-value (protein concentration: 250 nM) | RBNS R-value (protein concentration: 500 nM) | RBNS R-value (protein concentration: 1000 nM) |
| --- | --- | --- | --- |
| UUUUGU | 0.927 | 0.945 | 0.932 |
| GCGCAG | 1.01 | 1.03 | 1.03 |
| CGAUGC | 2.07 | 2.1 | 2.31 |
| ACCUCG | 1.08 | 1.06 | 1.06 |
| AUGAUA | 4.79 | 4.63 | 5.14 |
| GACUCG | 1.11 | 1.13 | 1.07 |
| UUCGAU | 1.93 | 1.95 | 2.08 |
| CAUUUU | 0.849 | 0.886 | 0.903 |
| UUUGAC | 1.48 | 1.47 | 1.5 |
| GAUUCG | 2.64 | 2.49 | 2.51 |
| UGAUUU | 7.9 | 7.06 | 7.22 |
| GCGAUU | 2.19 | 2.21 | 2.28 |
| UGGCCA | 1.26 | 1.22 | 1.24 |
| GAGGAG | 1.12 | 1.09 | 1.02 |
| GAUAGC | 2.53 | 2.39 | 2.48 |
| CGAUGU | 2.03 | 2.04 | 2.13 |
| AAUUGA | 2.42 | 2.26 | 2.31 |
| UAUGAC | 0.93 | 0.947 | 0.974 |
| AAUUCC | 1.12 | 1.09 | 1.12 |
| GAUACC | 1.83 | 1.85 | 1.99 |
| CAUUUG | 1.31 | 1.35 | 1.38 |
| UUGGUC | 0.872 | 0.953 | 0.884 |
| CUCACG | 0.951 | 0.969 | 0.993 |

| Sequence | RBNS R-value (protein concentration: 250 nM) | RBNS R-value (protein concentration: 500 nM) | RBNS R-value (protein concentration: 1000 nM) |
| --- | --- | --- | --- |
| AUACCA | 0.709 | 0.723 | 0.733 |
| UGAUCC | 2.58 | 2.6 | 2.82 |
| UGAUCA | 2.37 | 2.38 | 2.64 |
| GUGAAA | 0.997 | 0.961 | 0.925 |
| UUAUGA | 1.76 | 1.72 | 1.81 |
| CUGCCA | 1.03 | 1.05 | 1.07 |
| UAUUAC | 0.487 | 0.514 | 0.489 |
| CGGAGC | 1.02 | 1.01 | 1 |
| GAUCAG | 1.21 | 1.23 | 1.26 |
| ACUGCG | 1.12 | 1.13 | 1.13 |
| ACGAUC | 0.998 | 1 | 1.05 |
| CAUGUC | 0.705 | 0.722 | 0.733 |
| AAUUCG | 1.08 | 1.08 | 1.08 |
| UUUACC | 0.764 | 0.778 | 0.794 |
| ACCCAG | 1.32 | 1.27 | 1.32 |
| UCCCAU | 0.805 | 0.831 | 0.834 |
| AGGAUC | 0.785 | 0.788 | 0.757 |
| AUGAGC | 1.51 | 1.48 | 1.49 |
| CAGAUA | 0.96 | 0.988 | 1.02 |
| CGUCGU | 0.673 | 0.674 | 0.653 |
| GGAUGA | 1.75 | 1.71 | 1.69 |
| CAUUUC | 0.888 | 0.94 | 1 |
| GGUGAU | 2.66 | 2.69 | 2.75 |
